# Assay outcomes from PubChem BioAssay.
# Compounds with a hit are over-represented: about 17% of the library has one in this group of screens.
# TGFb SMAD3 inh = TGF-b pathway inhibition; Potency, µM (doses to about 46.1 µM), for the others: top-dose activity, negative = inhibition, usual class: inhibitors; hit rate 1.2% among 410,000; AID 588855; HepG2 CAGA-GFP TGF-b/SMAD3 reporter, GFP fluorescence, 18 h; TGF-beta stimulated, 500 pg/mL final; note: % is set by controls: 0 for no effect and ±100 for the full control effect; nearly all actives have a fitted effect of over 65% in size
#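 Per well, imaged GFP fluorescence of HEPG2 CAGA-GFP cells gives the signal; cells get compound, then TGF-beta (500 pg/mL final), 18 h at 37 degrees C; %Activity versus -TGF-beta and +DMSO controls.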
# TDP1 cell CPT = DT40-hTDP1 cell growth loss with CPT. chicken DT40 Tdp1-/-;hTDP1 cells + 20 nM CPT, ATP luminescence, 48 h. Potency, µM (doses to about 46.2 µM), for inactives: at the highest dose activity change, negative = growth inhibition, most hits filed as inhibitors. hit rate 12% among 420,000. AID 686979; note: % is set by controls: 0 for no effect and ±100 for the full control effect; nearly all actives have a fitted effect of over 55% in size
#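 Chicken DT40 Tdp1-/- cells stably complemented with human TDP1 were seeded at 400 cells/well in medium containing 20 nM camptothecin, exposed to pin-transferred compounds, and grown at 37 °C for at least 48 hr. Viability was read as ATP luminescence.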
# HT1080 IDH1KD tx = HT-1080 IDH1 knockdown cell toxicity (counter line). HT-1080 IDH1 knockdown viability, ATP luminescence, 48 h. Potency, µM (top dose mostly 46.1 µM), for the others: at the highest dose activity, negative = toxicity, usual class: cytotoxic. hit rate 2% among 360,000. AID 686971;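 note: 0% = DMSO wells and -100% = cell-free medium wells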
#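 CellTiter-Glo luminescence after 48 h compound exposure at 37 degrees C of IDH1-knockdown HT-1080 cells in 5% FBS RPMI. %Activity scaled between DMSO wells and cell-free media wells, with curves fitted and assigned curve classes.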
# DT40 TDP1 no CPT = qHTS for Inhibitors of human tyrosyl-DNA phosphodiesterase 1 (TDP1): qHTS in cells in absence of CPT | DT40 Tdp1-/- hTDP1 cells, no CPT, ATP luminescence, 48 h | Potency, µM (highest dose often 46.2 µM), inactives show at the highest dose activity change, negative = growth inhibition, actives largely listed as inhibitors | hit rate 15% among 420,000; note: % is set by controls: 0 for no effect and ±100 for the full control effect; nearly all actives have a fitted effect of over 55% in size
#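 Compound effects on proliferation are scored in DT40 Tdp1-/-;hTDP1 cells in the absence of CPT. ATP levels (CellTiter-Glo luminescence) are recorded after a ≥48 hr, 37 °C incubation.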
# HepG2 viability = kills HepG2 cells in TGF-b inhibitor counter-screen; HepG2 CAGA-GFP viability, ATP luminescence, 18 h; Potency, µM (top dose mostly 46.1 µM), inactives show at the top dose activity change, negative = cytotoxicity, usual class: cytotoxic; hit rate 0.76% among 410,000; AID 588856
#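 HepG2 CAGA-GFP cells (1000/well, DMEM with 1% FBS) received compound, then TGF-beta at 500 pg/mL final, and were incubated 18 hours at 37 degrees C. Viability was read by CellTiter-Glo luminescence. Media-only wells were set as complete cell-killing and DMSO as no toxicity.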
# HT1080-NT tox = kills 2HG-producing HT-1080-NT fibrosarcoma cells; hit rate 1.6% among 360,000; HT-1080-NT fibrosarcoma viability, CellTiter-Glo ATP luminescence, 48 h; Potency, µM (titrated, usually from 46.1 µM), for the others: at the top dose activity, negative = less viability, hits mostly cytotoxic;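 note: NT is the 2HG producing partner of a matched IDH1 knockdown line; 0% = DMSO-treated cells and -100% = media-only wells without cells; nearly all actives have a fitted effect of over 55% in size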
#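 Fibrosarcoma NT cells, 750 per well in 5% FBS RPMI, were exposed to compound for 48 hours. Viability: CellTiter-Glo luminescence.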
# Numbers without * were called inactive; ? = inconclusive; . = no result shown; [ ] = remark or other dose. Calls come from the whole dose curve; as a rule, active = well fitted curve in the direction sought with a large enough effect; inconclusive = small, poorly fitted or top-dose-only effect, or another doubt; inactive = no such curve, though single readings can be large; an effect the other way counts as inactive or inconclusive. Potency is the fitted concentration of half-maximal effect.
SMILES,TGFb SMAD3 inh,TDP1 cell CPT,HT1080 IDH1KD tx,DT40 TDP1 no CPT,HepG2 viability,HT1080-NT tox
CC(C)CC(N)c1csc(Nc2ccc(C(F)(F)F)cn2)n1 (stereo not drawn),?,12µM*,?,6.5µM*,18µM*,18µM*
Cc1ccccc1S(=O)(=O)N1CCN(c2nc(-c3cccs3)nc3ccccc23)CC1,.,?,23%,?,.,17%
O=C(NC(=S)Nc1ccccc1O)c1cncc(Br)c1,-4%,?,?,23µM*,-35%,?
O=C(C[C@H]1C/C=C\C[C@H](NC(=O)OCC2c3ccccc3-c3ccccc32)C(=O)OC[C@H]2CCCN2C1=O)NCCO,-1%,12µM*,-3%,16µM*,-9%,1%
COc1cccc(NC(=O)N2CCCC2C(=O)NCc2ccccc2F)c1 (stereo not drawn),-5%,4%,-1%,-3%,11%,1%
COc1cccc(/C=N/Nc2ncnc3scc(-c4ccccc4)c23)c1O,?,1µM*,?,1.5µM*,-3%,?
CC(C)S(=O)(=O)c1oc(-c2ccc(F)cc2)nc1S(=O)(=O)c1ccccc1,1.4µM*,0.73µM*,.,0.46µM*,3.2µM*,.
CCOC(=O)c1cc(-c2ccccc2)n(CC(=O)Nc2cc(OC)cc(OC)c2)c1C,?,21µM*,-16%,16µM*,-15%,-17%
C/C=C(\C)CN1CCC(Oc2ccc(C(=O)NCc3ccccn3)cc2)CC1,3%,-13%,-6%,0%,-9%,-8%
Cc1ccc(C)c(N2CCN(C(=O)CSCc3ccccc3Cl)CC2)c1,?,?,.,?,-59%,.
Cc1ccc(C(=O)Nc2nnc(-c3ccco3)o2)cc1C,-10%,23µM*,?,15µM*,-6%,-21%
COc1cc2sc3ccc(C#Cc4ccccn4)cc3c(=O)c2cc1OC,12%,-89%,-1%,?,-25%,?
S=Cc1nc2ccccc2[nH]1,-1%,?,.,?,-1%,.
CCOC(=O)c1nnc(-c2ccc(C)cc2)nc1Sc1ccc(Cl)cc1,?,8.2µM*,-1%,8.2µM*,-3%,4%
Cc1ccc(-c2nnn(C(C)C(=O)N3c4ccccc4CCc4ccccc43)n2)cc1 (stereo not drawn),7%,?,-8%,29µM*,15%,-16%
Nc1c(Br)cc(Br)c(N2CCCC2=O)c1Br,12%,-4%,-7%,9%,5%,-1%
CC1=C(C(=O)NC2CCCc3c2cnn3-c2ccc(F)cc2F)OCCO1 (stereo not drawn),-11%,21µM*,-19%,4.1µM*,-4%,-2%
Cc1ccc(NC(=S)NC(=O)c2cccs2)cc1F,0%,-108%,-19%,7.3µM*,-27%,-12%
COCCCN1C(=O)C(CC(=O)NC2CCCC2)CC(C(=O)N2CCOCC2)=C1C (stereo not drawn),0%,26%,10%,?,-53%,11%
Cc1c(C(=O)NCc2ccc(C(C)C)cc2)sc(=O)n1Cc1ccc(S(=O)(=O)N(C)C)cc1,1%,13µM*,?,9.2µM*,-11%,-15%
Cc1ccc2c(c1)c1ccc3c(c1n2C)C(=O)C=CC3=O,?,0.52µM*,-1%,0.58µM*,-37%,-12%
COc1ccc(C2SCC(C(=O)NCc3ccc(F)cc3)N2C(C)=O)cc1 (stereo not drawn),-1%,-7%,6%,-11%,0%,3%
NNC(=S)Nc1c(F)cc(F)cc1Br,0%,?,-7%,13µM*,-45%,2%
COc1ccccc1NC(=O)c1cc(S(=O)(=O)NC2CCCC2)ccc1F,-1%,?,-11%,4%,-9%,-3%
O=C(c1ccc(N2C(=O)C3C4c5ccccc5C(c5ccccc54)C3C2=O)cc1)N1CCOCC1 (stereo not drawn),16%,2%,1%,-19%,-2%,-4%
SMILES,TGFb SMAD3 inh,TDP1 cell CPT,HT1080 IDH1KD tx,DT40 TDP1 no CPT,HepG2 viability,HT1080-NT tox
CCOC(=O)c1c(NC(=O)CSc2cn(CCNC(=O)c3ccc(OC)c(OC)c3)c3ccccc23)sc2c1CCCC2,?,7.3µM*,.,2.9µM*,-22%,.
O=C(NCc1nc2ccccc2[nH]1)C1=C[C@H](C2CCCCC2)C[C@H](OCc2ccc(CO)cc2)O1,?,12µM*,?,16µM*,-40%,?
O=C(O)c1ccc(Nc2nc(-c3cc4ccccc4oc3=O)cs2)cc1O,2%,?,-10%,?,-1%,-10%
COC(=O)/C=c1\[nH]c2nnc(C)n2c1=O,-10%,-1%,-2%,-4%,-33%,29%
CCCNC(=O)c1ccc(N2CCC3(CC2)CC(c2ccccc2)=NO3)c(NC(=O)c2ccc(Br)cc2)c1,9%,?,1%,-16%,-3%,-2%
N#Cc1ccc(N)cc1OCCCN1CCCCC1,17%,6%,8%,-17%,0%,15%
COc1ccc(NC(=S)/N=C(\N)Nc2nc(C)c3ccccc3n2)cc1,?,?,?,?,-28%,-1%
O=C1NC[C@H](CCCCN2C[C@H](Cc3ccc(O)cc3)N(Cc3ccccc3)C(=O)C2=O)N(CCc2ccccc2)C1=O,.,-3%,13%,-3%,.,11%
COc1cccc(CNC(=O)C(=O)NCC2OCCCN2S(=O)(=O)c2cc(C)ccc2C)c1 (stereo not drawn),-10%,?,2%,-30%,0%,4%
COc1ccc(NC(=O)c2cc(C)nc3c2c(C)nn3-c2ccc(C)cc2)cc1OC,-14%,?,.,15µM*,-2%,.
COc1ccccc1CN(C)CC(=O)Nc1cccc(S(=O)(=O)N2CCCCC2)c1,-2%,16µM*,-8%,23µM*,-19%,-6%
C/C(=N\Nc1cccc2cccnc12)c1ccc[nH]1,-2%,2.6µM*,-21%,4.6µM*,-14%,0%
CCOC(=O)C1=C(COC(=O)c2ccc([N+](=O)[O-])o2)NC(=O)NC1C (stereo not drawn),-27%,?,0%,-4%,-28%,-1%[9.24 µM]
CCOCCn1c(CN2CCCC(C)C2)nc2c1c(=O)n(C)c(=O)n2C (stereo not drawn),0%,-1%,15%,11%,-1%,2%
O=C(Nc1ccnc(-c2cccnc2)n1)c1cccc(Cl)c1Cl,20%,21µM*,1%,23µM*,-9%,1%
